The values below come from the supplement of paper PMC6522484.

The structures appear in SMILES notation. ± gives the standard deviation of the averaged measurements.

For assay [1], the system named is DLD1. The experiment in a line: cell viability (CellTiter-Glo) relative to plate median (fraction of plate median); higher = more viable cells. The settings on record: 5 µM; treatment time 24 h; reporter: 7TFP. In a few lines:
(§1)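 Colorectal cancer cell lines stably carrying lentiviral TCF/Wnt firefly luciferase reporters (7TFP or TCF4/Wnt) were plated in 384-well plates and, 24 h later, given library compounds at a final 5 µM for 24 h. Firefly luciferase or CellTiterGlo luminescence was read on parallel plates with a Tecan F500 reader. Each well's signal was normalised to the plate median in webcellHTS2 (additive, without log transformation). Values are the mean of two independent replicates.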
Background: ATP-based viability assays read luminescence as a measure of living cells.

Assay [2] has as its system HCT116. Described as above. The settings on record: 5 µM; treatment time 24 h; reporter: TCF4/Wnt. The procedure, abridged: as §1
Assay [3] deals with SW480. The description is as above. The settings on record: 5 µM; treatment time 24 h; reporter: 7TFP. The procedure, abridged:
as §1

For assay [4], the system named is DLD1. The experiment in a line: TCF/Wnt firefly luciferase reporter signal relative to plate median (fraction of plate median); higher = higher Wnt reporter signal. The settings on record: 5 µM; treatment time 24 h; reporter: 7TFP. In a few lines:
as §1
(In general: A reporter such as luciferase makes a cellular process visible.)

Assay [5] relates to SW480. The assay is described as above. The settings on record: 5 µM; treatment time 24 h; reporter: 7TFP. In a few lines: as §1

Consider `COC(=O)C1=CO[C@@H](O[C@@H]2O[C@H](CO)[C@@H](O)[C@H](O)[C@H]2O)[C@@H]2[C@@H](C)CC(=O)[C@]12O`, for which the cell viability was found to be 0.871 ± 0.067 in assay [1], 0.88 ± 0.17 in assay [2] and 0.988 ± 0.06 in assay [3]. Also, the results for the “TCF/Wnt firefly luciferase reporter signal” value in assay [4] and in assay [5] were 1.04 ± 0.19 and 1.08 ± 0.035, respectively.

For `CS(=O)(=O)Nc1ccc([N+](=O)[O-])cc1Oc1ccccc1`, the cell viability in assay [1] came out at 1.02 ± 0.021; in assay [2] it was 0.967 ± 0.089; in assay [3] it was 0.978 ± 0.018. Also, the “TCF/Wnt firefly luciferase reporter signal” value in assay [4] was 1.01 ± 0.022; in assay [5], 0.981 ± 0.028.

In the case of `CC(=O)OC[C@H]1O[C@@H](Oc2cc(OC(C)=O)c3c(=O)cc(-c4ccc(OC(C)=O)cc4)oc3c2)[C@H](OC(C)=O)[C@@H](OC(C)=O)[C@@H]1OC(C)=O`, the values for the cell viability in assay [1], in assay [2] and in assay [3] were 1.02 ± 0.021, 1.11 and 0.992 ± 0.054, respectively. For the same compound, the “TCF/Wnt firefly luciferase reporter signal” value in assay [4] was determined as 1.07 ± 0.13; in assay [5] it was 0.938 ± 0.036.

`CC(=O)N(O)CCCCCNC(=O)CCC(=O)N(O)CCCCCNC(=O)CCC(=O)N(O)CCCCCN`: the cell viability in assay [1] worked out at 0.987 ± 0.015; in assay [2], 0.95 ± 0.032; in assay [3] it was 0.89 ± 0.073. Besides, the figures for the “TCF/Wnt firefly luciferase reporter signal” value in assay [4] and in assay [5] were 0.869 ± 0.067 and 1.06 ± 0.021, respectively.

With `CCCCCc1c2c(cc(O)c1C(=O)O)OC(=O)c1c(cc(OC)cc1C(=O)CCCC)O2`, the cell viability in assay [1] worked out at 0.958 ± 0.036; in assay [2], 0.973 ± 0.14; in assay [3], 1 ± 0.013. For the same compound, the results for the “TCF/Wnt firefly luciferase reporter signal” value in assay [4] and in assay [5] were 0.963 ± 0.034 and 1.05 ± 0.16, respectively.

Regarding `O=C1c2c(O)ccc(O)c2C(=O)c2c(NCCNCCO)ccc(NCCNCCO)c21`, the cell viability in assay [1] turned out to be 1.09 ± 0.078; in assay [2] it was 0.635 ± 0.19; in assay [3], 0.997 ± 0.018. Further, the figures for the “TCF/Wnt firefly luciferase reporter signal” value in assay [4] and in assay [5] were 0.936 ± 0.03 and 0.436 ± 0.04, respectively.

On to `CCCOc1ccccc1-c1nc2[nH]nnc2c(=O)[nH]1`, for which the cell viability worked out at 0.985 ± 0.035 in assay [1], 0.973 ± 0.14 in assay [2] and 0.909 ± 0.058 in assay [3]. Moreover, the entries for the “TCF/Wnt firefly luciferase reporter signal” value in assay [4] and in assay [5] were 1.01 ± 0.064 and 0.951 ± 0.084, respectively.

For the compound `C[C@H]1[C@H](C)CC[C@]2(CO)CC[C@]3(C)C(=CC[C@@H]4[C@@]5(C)CC[C@H](O)C(C)(C)[C@@H]5CC[C@]43C)[C@H]12`, the cell viability worked out at 1 ± 0.042 in assay [1], 1.02 ± 0.12 in assay [2] and 1 ± 0.05 in assay [3]. Besides, the “TCF/Wnt firefly luciferase reporter signal” value in assay [4] came to 0.871 ± 0.16; in assay [5], 0.915 ± 0.048.

In the case of `CCCNC(C)C(=O)Nc1ccccc1C` (stereo not given), the values for the cell viability in assay [1], in assay [2] and in assay [3] were 1 ± 0.013, 0.972 ± 0.096 and 1.03 ± 0.028, respectively. For the same compound, the “TCF/Wnt firefly luciferase reporter signal” value in assay [4] was determined as 0.912 ± 0.028; in assay [5], 0.96 ± 0.03.

With `CN(C)[C@@H]1C(O)=C(C(N)=O)C(=O)[C@@]2(O)C(O)=C3C(=O)c4c(O)cccc4[C@@](C)(O)[C@H]3[C@H](O)[C@@H]12`, the cell viability in assay [1] was 1.02 ± 0.17; in assay [2], 1.07 ± 0.071; in assay [3], 1.01 ± 0.021. The “TCF/Wnt firefly luciferase reporter signal” value in assay [4] was 0.901 ± 0.18; in assay [5], 1 ± 0.071.

As to `CC(=O)NCCCCCC(=O)O`, the cell viability was 0.987 ± 0.047 in assay [1], 1.01 ± 0.027 in assay [2] and 1.035 ± 0.0071 in assay [3]. For the same compound, the results for the “TCF/Wnt firefly luciferase reporter signal” value in assay [4] and in assay [5] were 1.01 ± 0.068 and 1.04 ± 0.07, respectively.

As for `NC(N)=O`, the cell viability in assay [1] came to 1.03 ± 0.014; in assay [2], 0.988 ± 0.088; in assay [3] it was 0.999 ± 0.044. Further, the “TCF/Wnt firefly luciferase reporter signal” value came out at 0.898 ± 0.0028 in assay [4] and 0.934 ± 0.076 in assay [5].

For the compound `CCOc1nc2cccc(C(=O)OC(C)OC(=O)OC3CCCCC3)c2n1Cc1ccc(-c2ccccc2-c2nn[nH]n2)cc1` (stereo not given), the figures for the cell viability in assay [1], in assay [2] and in assay [3] were 0.864 ± 0.052, 0.959 ± 0.042 and 1.045 ± 0.0071, respectively. For the same compound, the “TCF/Wnt firefly luciferase reporter signal” value in assay [4] came out at 1.06 ± 0.2; in assay [5], 1.07 ± 0.064.

Turning to `CCN(CC)CCOC(=O)C1(C2CCCCC2)CCCCC1`, the values for the cell viability in assay [1], in assay [2] and in assay [3] were 0.98 ± 0.0014, 1.02 ± 0.14 and 1.045 ± 0.0071, respectively. Also, the “TCF/Wnt firefly luciferase reporter signal” value in assay [4] was 0.9375 ± 0.0078; in assay [5], 1.045 ± 0.0071.

Regarding `CN1C(C(=O)Nc2ccccn2)=C(O)c2sccc2S1(=O)=O`, the cell viability stood at 0.932 ± 0.03 in assay [1], 0.893 ± 0.011 in assay [2] and 0.9585 ± 0.00071 in assay [3]. Further, the figures for the “TCF/Wnt firefly luciferase reporter signal” value in assay [4] and in assay [5] were 0.978 ± 0.073 and 1.09 ± 0.014, respectively.

Regarding `CC[C@H](C)C(=O)O[C@H]1C[C@@H](C)C=C2C=C[C@H](C)[C@H](CC[C@@H]3C[C@@H](O)CC(=O)O3)[C@H]21`, the cell viability in assay [1] came out at 1.02 ± 0.086; in assay [2], 1.06 ± 0.028; in assay [3], 1.035 ± 0.0071. Further, the entries for the “TCF/Wnt firefly luciferase reporter signal” value in assay [4] and in assay [5] were 1.02 ± 0.079 and 1.07 ± 0.021, respectively.

Take `COc1cc(O)ccc1C(C)=O`: the cell viability in assay [1] is 0.941 ± 0.059; in assay [2], 0.97 ± 0.015; in assay [3] it was 0.92 ± 0.0071. Besides, the entries for the “TCF/Wnt firefly luciferase reporter signal” value in assay [4] and in assay [5] were 0.889 ± 0.054 and 0.97 ± 0.026, respectively.

For the compound `COC(=O)Nc1nc2cc(Sc3ccccc3)ccc2[nH]1`, the cell viability in assay [1] stood at 1.01 ± 0.014; in assay [2], 1.03; in assay [3], 1.03 ± 0.05. Also, the “TCF/Wnt firefly luciferase reporter signal” value was found to be 0.99 ± 0.071 in assay [4] and 0.995 ± 0.05 in assay [5].

On to `NC(=O)NC1NC(=O)NC1=O` (stereo not given), for which the cell viability in assay [1] is 1.03 ± 0.014; in assay [2], 1.09 ± 0.057; in assay [3], 1.01 ± 0.03. Also, the “TCF/Wnt firefly luciferase reporter signal” value in assay [4] came out at 1.02 ± 0.15; in assay [5], 1.055 ± 0.0071.

As to `CCCCOC(=O)c1ccc(N)cc1`, the cell viability in assay [1] came to 1.02 ± 0.054; in assay [2], 0.942 ± 0.023; in assay [3] it was 0.961 ± 0.021. The “TCF/Wnt firefly luciferase reporter signal” value stood at 0.936 ± 0.027 in assay [4] and 1.03 ± 0.083 in assay [5].

`O=C1c2ccccc2C(=O)c2c1ccc(O)c2O`: the values for the cell viability in assay [1], in assay [2] and in assay [3] were 1.01 ± 0.074, 1.05 ± 0.13 and 0.983 ± 0.053, respectively. The “TCF/Wnt firefly luciferase reporter signal” value worked out at 1.09 ± 0.11 in assay [4] and 1.1 ± 0.13 in assay [5].

Turning to `CC(=O)OCC(=O)[C@H]1CC[C@H]2[C@@H]3CCC4=CC(=O)CC[C@]4(C)[C@H]3CC[C@]12C`, the cell viability in assay [1] amounted to 0.952 ± 0.082; in assay [2], 0.961 ± 0.13; in assay [3], 0.974 ± 0.0014. In addition, the “TCF/Wnt firefly luciferase reporter signal” value in assay [4] turned out to be 1.11 ± 0.05; in assay [5], 0.93 ± 0.059.

On to `Oc1cccc2nc3c(O)cccc3nc12` [1,6-Phenazinediol], for which the cell viability in assay [1] stood at 1.12 ± 0.014; in assay [2], 0.992 ± 0.069; in assay [3], 1.01. Moreover, the “TCF/Wnt firefly luciferase reporter signal” value in assay [4] amounted to 1.12 ± 0.042; in assay [5], 1.12 ± 0.12.

Turning to `NS(=O)(=O)c1cc2c(cc1Cl)NCNS2(=O)=O`, the cell viability in assay [1] worked out at 0.988 ± 0.1; in assay [2] it was 1.02; in assay [3], 1.04 ± 0.042. The “TCF/Wnt firefly luciferase reporter signal” value in assay [4] worked out at 1.15 ± 0.071; in assay [5], 1.1 ± 0.028.

Consider `CC1(C)NC(=O)N(c2ccc([N+](=O)[O-])c(C(F)(F)F)c2)C1=O`, for which the results for the cell viability in assay [1], in assay [2] and in assay [3] were 1.05 ± 0.084, 0.983 ± 0.052 and 1 ± 0.042, respectively. Moreover, the “TCF/Wnt firefly luciferase reporter signal” value in assay [4] came to 1.02 ± 0.014; in assay [5], 0.961 ± 0.044.

Regarding `O=c1cccc2ccc(O)c(O)c2c1O`, the figures for the cell viability in assay [1], in assay [2] and in assay [3] were 0.975 ± 0.012, 0.994 ± 0.11 and 0.966 ± 0.033, respectively. Further, the “TCF/Wnt firefly luciferase reporter signal” value in assay [4] was 0.994 ± 0.079; in assay [5], 1.06 ± 0.042.

On to `COc1ccc2c(=O)ccoc2c1`, for which the cell viability is 0.979 ± 0.059 in assay [1], 0.933 ± 0.11 in assay [2] and 0.942 ± 0.0071 in assay [3]. For the same compound, the figures for the “TCF/Wnt firefly luciferase reporter signal” value in assay [4] and in assay [5] were 1.03 ± 0.021 and 1.05 ± 0.1, respectively.

As to `O=C(O)c1ccccc1OP(=O)(O)O`, the figures for the cell viability in assay [1], in assay [2] and in assay [3] were 0.9465 ± 0.0035, 0.9665 ± 0.0092 and 0.911 ± 0.028, respectively. Further, the figures for the “TCF/Wnt firefly luciferase reporter signal” value in assay [4] and in assay [5] were 0.939 ± 0.042 and 0.932 ± 0.04, respectively.

Turning to `CC(C)[C@@H](C)/C=C/[C@@H](C)[C@H]1CC[C@H]2C3=CCC4CC(=O)CC[C@]4(C)[C@H]3CC[C@]12C` (stereo not given in full), the cell viability in assay [1] amounted to 0.975 ± 0.078; in assay [2], 1.07 ± 0.05; in assay [3] it was 1.08. The “TCF/Wnt firefly luciferase reporter signal” value was 1.06 ± 0.071 in assay [4] and 1.06 ± 0.021 in assay [5].
